A short description of assay [1]: qHTS assay to identify small molecule agonists of the NFkB signaling pathway - cell viability counter screen (AID 1159515; calls by dose curve; note: nearly all actives have a fitted effect of over 55% in size; note: potency is the fitted concentration of half-maximal effect). The gist of the method:
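5 hr compound treatment of NFkB-bla ME-180 cells (2,000/well, seeded overnight beforehand), followed by reporter substrate for 1.5 hr. CellTiter-Glo added afterward; luminescence after 30 min RT.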

Assay [2] has as its target Nuclear receptor ROR-gamma (Homo sapiens) (UniProt P51449). Kind of assay: qHTS assay to identify small molecule antagonists of the retinoid-related orphan receptor gamma (ROR-gamma) signaling pathway (AID 1159521; note: nearly all actives have a fitted effect of over 50% in size; note: potency is the fitted concentration of half-maximal effect). The gist of the method:
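Inducible-expression reporter assay: doxycycline (1 uM final) switched on RORγ in CHO cells bearing a ROR response element-luciferase construct, with test compounds present from 2 h beforehand. Decreased luminescence after 16 h defined antagonist activity.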

A short description of assay [3]: qHTS assay to identify small molecule agonists of the AP-1 signaling pathway - cell viability counter screen (AID 1159525; calls by dose curve; note: nearly all actives have a fitted effect of over 55% in size). The gist of the method: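 ME-180 AP-1-bla, 2500 cells/well, Opti-MEM + 0.5% dialyzed FBS; overnight 37 °C; cpd 15-pt titration, 5 h 37 °C; CellTiter-Glo 30 min RT; luminescence read; normalised to TOAB and DMSO controls.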
Assay [4] is described as follows: qHTS assay to identify small molecule agonists of the RXR signaling pathway - cell viability counter screen (AID 1159529). Note: series mostly up to about 77 µM; nearly all actives have a fitted effect of over 50% in size. The gist of the method:
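Counter screen: CellTiter-Glo luminescence. Cells: RXR-alpha-UAS-bla HEK 293T. Medium: 2% charcoal-stripped FBS. Treatment: 16 h, 37 C. Reagent incubation: 30 min, RT.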

A short description of assay [5]: qHTS assay to identify small molecule antagonists of the retinoid acid receptor (RAR) signaling pathway - cell viability counter screen (AID 1159551). Note: nearly all actives have a fitted effect of over 35% in size. The gist of the method: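 Seed C3RL4 cells; next day add compound, then retinol to 1 uM final; incubate 6 h at 37 C; add CellTiter-Glo; read luminescence after 30 min at RT.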
A short description of assay [6]: qHTS assay to identify small molecule antagonists of the retinoic acid receptor (RAR) signaling pathway (AID 1159552; note: nearly all actives have a fitted effect of over 50% in size). The gist of the method:
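Antagonism of retinol-induced RARE reporter activity was measured in C3RL4 cells. Exposure to compounds and 1 uM final retinol lasted 6 hr at 37 C, with luminescence as endpoint.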

Assay [7] is described as follows: qHTS assay to identify small molecule antagonists of the estrogen related receptor (ERR) signaling pathway from Tox21 library - cell viability counter screen (AID 1224834). Note: nearly all actives have a fitted effect of over 30% in size. Note: potency is the fitted concentration of half-maximal effect. The gist of the method:
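CellTiter-Fluor fluorescence measured; ERR cells; 17.5 h compound incubation at 37 C; 30 min reagent step.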

In assay [8] the target is Luciferin 4-monooxygenase (Photinus pyralis) (UniProt P08659). The assay can be described thus: qHTS assay to identify small molecule inhibitors of firefly luciferase (AID 1224835). Note: nearly all actives have a fitted effect of over 25% in size. Note: potency is the fitted concentration of half-maximal effect. The gist of the method:
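Quantitative HTS format; KM concentrations of both substrates. Purified P. pyralis FLuc activity quantified from luminescence images.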

The nature of assay [9]: qHTS assay to identify small molecule agonists of the vitamin D receptor (VDR) signaling pathway - cell viability counter screen (AID 743224). Note: nearly all actives have a fitted effect of over 50% in size. Note: potency is the fitted concentration of half-maximal effect. The gist of the method: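 Here cell health was gauged by luminescent ATP detection (CellTiter-Glo, 30 min RT) in VDR-bla cells that had been incubated with test compounds for 16 h at 37C and 5% CO2.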
Assay [10] can be described thus: qHTS assay to identify small molecule antagonists of the vitamin D receptor (VDR) signaling pathway - cell viability counter screen (AID 743225). Note: nearly all actives have a fitted effect of over 50% in size. Note: potency is the fitted concentration of half-maximal effect. The gist of the method: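 Same-well multiplex: following 16 h treatment of HEK 293T cells carrying a UAS-driven beta-lactamase reporter with compound and agonist (3 nM final), and a 2 h FRET substrate step, CellTiter-Glo was added and luminescence read after 30 min.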

Assay [11] is described as follows: qHTS assay to identify small molecule agonists of the endoplasmic reticulum stress response signaling pathway (AID 1159516; active = well fitted activation curve with a large enough effect in the signal ratio in the repeat runs, not every such curve was filed as active; the % refers to the signal ratio). The gist of the method: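 Reporter HeLa cells (ESRE-beta-lactamase) underwent 5 hr compound incubation at 37 C and 5% CO2 in quantitative HTS format. Detection followed 2 hr of FRET substrate loading at room temperature.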
Assay [12] in a line: qHTS assay to identify small molecule agonists of the endoplasmic reticulum stress response signaling pathway - cell viability counter screen (AID 1159517; calls by dose curve). The gist of the method:
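CellTiter-Glo was added to wells already read for beta-lactamase FRET, and luminescence was recorded 30 min later. Cells: ESRE-bla HeLa, 1,500 per well, compound exposure 5 hr at 37 C.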

Assay [13] can be described thus: qHTS assay to identify small molecule antagonists of the retinoid-related orphan receptor gamma (ROR-gamma) signaling pathway - cell viability counter screen (AID 1159520). Note: nearly all actives have a fitted effect of over 50% in size. The gist of the method: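 Tet-on ROR gamma CHO cells (1,000/well) were plated 4 hr, given compounds in DMSO for 2 hr at 37 C, then induced with 1 uM final doxycycline for 16 hr. Viability was read as ATP by CellTiter-Glo luminescence after 30 min.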

Assay [14] is described as follows: qHTS assay to identify small molecule agonists of the AP-1 signaling pathway (AID 1159526; calls by dose curve).
For assay [15], the target named is Retinoic acid receptor RXR-alpha (Homo sapiens) (UniProt P19793). The assay can be described thus: qHTS assay to identify small molecule agonists of the RXR signaling pathway (AID 1159527; calls by dose curve; note: nearly all actives have a fitted effect of over 35% in size). The gist of the method: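 Compounds in DMSO were added to RXR-alpha-UAS-bla HEK 293T cells kept in 2% charcoal-stripped serum, and incubated 16 hr at 37 C with 5% CO2. Reporter signal came from a 2 hr B/G FRET substrate step.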

Assay [16] can be described thus: qHTS assay to identify small molecule agonists of the retinoic acid receptor (RAR) signaling pathway (AID 1159553). The gist of the method:
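Activation of retinol signaling was monitored via a RARE luciferase reporter in C3RL4 cells. After 6 hr compound treatment at 37 C, detection reagent was added for 30 min at room temperature before luminescence reading.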

The nature of assay [17]: qHTS assay to identify small molecule antagonists of the estrogen related receptor (ERR) signaling pathway (AID 1224819). The gist of the method:
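qHTS in ERR cells, 2,000/well, 1536 format. Cpd (DMSO) added after 6 h settle, 18 h 37 C. One-Glo luminescence, 30 min RT.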

The nature of assay [18]: qHTS assay to identify small molecule antagonists of the estrogen related receptor signaling pathway with the pleiotropic PPARgamma coactivator (PGC) cell viability counter screen (AID 1224822;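 note: series mostly up to about 46 µM; viability read after 17.5 h compound exposure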). The gist of the method:
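Compounds in DMSO, with positive and negative controls, were applied to PGC/ERR cells (2,000/well) and left 17.5 h at 37 C before CellTiter-Fluor detection.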

Values joined by “and” are separate entries in the source; they are usually repeats but may differ in a detail not shown here. Equal values may be shown once. Results filed as inconclusive are left out. Active and inactive are the calls of the source. Unless noted, calls come from the whole dose curve; as a rule, active = well fitted curve in the direction sought with a large enough effect in the repeat runs; inconclusive = weak or mixed curves; inactive = no such curve, though single readings can be large; an effect the other way counts as inactive or inconclusive.

Sequence of Luciferin 4-monooxygenase (Photinus pyralis) (P08659 whole entry, looked up): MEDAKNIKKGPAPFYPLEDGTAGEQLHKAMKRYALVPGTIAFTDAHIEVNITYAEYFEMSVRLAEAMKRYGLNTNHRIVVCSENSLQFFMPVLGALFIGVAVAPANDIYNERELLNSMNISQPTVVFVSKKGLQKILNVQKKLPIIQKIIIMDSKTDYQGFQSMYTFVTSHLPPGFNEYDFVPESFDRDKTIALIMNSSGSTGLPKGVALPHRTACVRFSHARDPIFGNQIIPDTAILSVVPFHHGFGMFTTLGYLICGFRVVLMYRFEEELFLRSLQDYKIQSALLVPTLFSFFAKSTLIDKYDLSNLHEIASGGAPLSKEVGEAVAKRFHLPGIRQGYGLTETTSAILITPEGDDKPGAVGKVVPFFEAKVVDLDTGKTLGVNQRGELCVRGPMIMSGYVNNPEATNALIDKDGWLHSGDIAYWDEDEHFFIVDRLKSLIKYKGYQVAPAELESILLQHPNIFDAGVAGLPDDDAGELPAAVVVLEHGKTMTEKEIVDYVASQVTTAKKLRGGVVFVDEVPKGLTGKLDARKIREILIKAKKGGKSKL
Sequence of Retinoic acid receptor RXR-alpha (Homo sapiens) (P19793 whole entry, looked up): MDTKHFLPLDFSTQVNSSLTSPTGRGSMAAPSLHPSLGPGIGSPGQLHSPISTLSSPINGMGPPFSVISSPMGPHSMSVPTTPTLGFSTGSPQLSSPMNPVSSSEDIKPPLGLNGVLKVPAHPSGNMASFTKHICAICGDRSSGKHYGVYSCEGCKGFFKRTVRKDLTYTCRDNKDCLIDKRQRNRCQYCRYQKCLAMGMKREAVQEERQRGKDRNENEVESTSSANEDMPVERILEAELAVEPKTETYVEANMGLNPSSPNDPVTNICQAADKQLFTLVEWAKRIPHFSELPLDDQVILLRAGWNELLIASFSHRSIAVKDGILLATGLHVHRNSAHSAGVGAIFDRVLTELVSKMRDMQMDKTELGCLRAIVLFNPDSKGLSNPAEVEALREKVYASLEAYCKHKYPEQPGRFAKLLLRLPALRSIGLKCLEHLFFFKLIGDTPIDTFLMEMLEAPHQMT

For `Cc1cc(C2CCCCC2)n(O)c(=O)c1`, the Potency in assay [1] is 5.35 µM (active); in [2], 23.7 µM (active); in [7], 9.44 µM (active). In addition, the Potency result in assay [3], in [4], in [5], in [6] and in assay [8] was “inactive” in each case.
Consider `O=C(Nc1cccc(Cl)c1)OCC#CCCl`, for which the values for the Potency in assay [9], in [10] and in assay [7] were 43.6 µM (active), 54.9 µM (active) and 54.5 µM (active), respectively. The Potency result in assay [1], in [3] and in assay [5] was “inactive” throughout.
In the case of `O=C(c1ccc(O)cc1O)c1ccc(O)cc1O`, the Potency result in [9], in assay [10], in assay [12], in assay [13], in assay [2] and in [3] was “inactive” each time. The Potency entry in assay [14], in [15], in assay [4], in assay [5] and in assay [6] was “inactive” throughout. Also, the outcome in [11] was inactive. In addition, in assay [8], the Potency was 40 µM (active) and 44.8 µM (active).
On to `N#CC1(c2ccc(F)cc2)CCC(=O)CC1`, for which the Potency entry in [9], in assay [10], in assay [12], in assay [13], in assay [2] and in [3] was “inactive” in each case. In addition, the Potency entry in assay [14], in assay [15], in assay [4], in assay [5], in assay [6] and in assay [16] was “inactive” throughout. Besides, the Potency result in [7] and in [8] was “inactive” in each case. Also, the compound was classed as inactive in assay [11].
`CSc1ccc(C(=O)c2[nH]c(=O)[nH]c2C)cc1`: the Potency entry in assay [9], in assay [10], in assay [13], in [2], in [3] and in assay [14] was “inactive” each time. For the same compound, the Potency entry in [15], in [4], in assay [5], in assay [6], in [16] and in assay [17] was “inactive” throughout. The Potency entry in [18], in [7] and in assay [8] was “inactive” in each case. The call in assay [11] was inactive.
For the compound `Cc1ccc(O)c(C(C)(C)C)c1`, the Potency in [9] is 19.5 µM (active); in assay [10], 21.8 µM (active). The compound was called inactive in assay [11]. For the same compound, the Potency result in assay [12], in assay [13], in assay [2], in assay [15], in assay [5] and in assay [7] was “inactive” each time. In assay [8], the Potency result was “inactive”.
With `C[C@H]1[C@H]2CC[C@H]3[C@@H]4CC=C5C[C@@H](N(C)C)CC[C@]5(C)[C@H]4CC[C@]23CN1C`, the Potency entry in assay [9], in assay [10], in assay [12], in assay [13], in assay [2] and in assay [3] was “inactive” each time. The Potency result in [14], in [15], in assay [4], in assay [5], in assay [6] and in assay [16] was “inactive” in each case. Further, the Potency entry in assay [8] is “inactive”. In addition, the result in [11] was inactive.

For the origin of these results see PubChem BioAssay (Tox21).
